# This is one part of the list. The source made the active and inactive calls. Calls come from the whole dose curve.
# Target: Aldehyde dehydrogenase 1A1 (Homo sapiens) (UniProt P00352)
# Assay: Inhibitors of Aldehyde Dehydrogenase 1 (ALDH1A1): Followup Confirmation and Counterscreen
# Conditions: purified ALDH1A1, NADH fluorescence, propionaldehyde/NAD+
# Description: Aldehyde dehydrogenase 1 (ALDH1A1) catalyzes the NAD+ dependent oxidation of a variety of endogenous and exogenous aldehydes to the corresponding carboxylic acids. The enzyme is the critical step in the metabolic activation of retinoic acid, which plays essential roles as nuclear receptor ligand. […] See [1] through for more information on ALDH1A1. Inhibition of ALDH1A1 activity was screened by utilizing propionaldehyde as an electron donor and NAD+ as an electron acceptor/cofactor. An increase in the fluorescence intensity due to conversion of NAD+ to NADH was used to measure the enzyme activity. See [5] for screening methodology used. References: [1] Manzer R, Qamar L, Estey T, Pappa A, Petersen DR, Vasiliou V. Molecular cloning and baculovirus expression of the rabbit corneal aldehyde dehydrogenase (ALDH1A1) cDNA. DNA Cell Biol. 2003 May;22(5):329-38. […] Quantitative high-throughput screening: a titration-based approach that efficiently identifies biological activities in large chemical libraries. […]
# Buffer: 100 mM Hepes pH 7.5, 0.01% Tween 20. […] The plates were immediately transferred to and read twice on ViewLux High-throughput CCD imager (Perkin-Elmer) 20 minutes apart using 360 nm excitation and 450 nm emission fluorescence protocol. The fluorescence intensity difference between the second and the first time points was used to compute reaction progress.
# Chain of Aldehyde dehydrogenase 1A1 (Homo sapiens) (P00352 whole entry, looked up): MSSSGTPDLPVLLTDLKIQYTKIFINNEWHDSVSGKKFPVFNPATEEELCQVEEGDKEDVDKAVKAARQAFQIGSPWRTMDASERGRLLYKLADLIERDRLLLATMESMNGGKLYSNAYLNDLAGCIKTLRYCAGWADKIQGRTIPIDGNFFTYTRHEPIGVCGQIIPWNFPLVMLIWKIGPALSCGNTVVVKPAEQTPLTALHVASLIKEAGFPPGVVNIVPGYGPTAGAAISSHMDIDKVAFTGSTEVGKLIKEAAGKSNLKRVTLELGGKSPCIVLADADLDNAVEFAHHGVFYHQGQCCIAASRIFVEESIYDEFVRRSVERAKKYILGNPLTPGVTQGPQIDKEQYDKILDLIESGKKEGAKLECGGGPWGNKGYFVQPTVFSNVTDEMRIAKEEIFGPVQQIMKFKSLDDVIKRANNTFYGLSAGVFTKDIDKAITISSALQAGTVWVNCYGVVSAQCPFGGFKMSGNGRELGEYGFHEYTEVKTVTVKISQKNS
smiles,measurement,value
C[C@]12CC[C@@H]3C(=CCc4cc(O)ccc43)[C@@H]1CCC2=O,Potency,501 nM (active)
